{
  "source": "PubChem BioAssay AID624351",
  "about": "(Southern Research Specialized Biocontainment Screening …, 2012)",
  "note": "About 1,400 (58%) of roughly 2,400 compounds were called active.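 The calls were made as follows: active = inhibition of 30% or more at any tested dose; inconclusive = primary hits over the limit that were never retested; inactive = the rest.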 The set was probably picked from earlier hits. This is one part of the list.",
  "data": [
    {"assay": "ADP Hunter readout inhibition without MgcRacGAP – biochemical, coupled enzyme counter-screen, artefact control for MgcRacGAP inhibitor project, dose response (AID 624351);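 also: signal is the ADP detection kit reading of free GDP without any GAP enzyme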", "conditions": "fluorescence, no MgcRacGAP; series mostly up to 80 µM", "values": [
      {"smiles": "COc1ccccc1CN1CCN(Cc2cc(OC)c(OC)cc2OC)CC1", "IC50": "inactive"},
      {"smiles": "Oc1ccc(-c2csc(NCc3ccco3)n2)cc1", "IC50": "24 µM (active)"},
      {"smiles": "CCOc1ccc(NCc2cccn2-c2nnc(N3CCC(C(=O)NCCCN4CCCCC4)CC3)s2)cc1", "IC50": "68.9 µM (active)"},
      {"smiles": "S=c1[nH]nc(Nc2ccccc2Cl)s1", "IC50": "51.9 µM (active)"},
      {"smiles": "COc1cc(/C=N/NC(=O)C2=NNC(=O)C2C)ccc1O", "note": "(stereo unspecified)", "IC50": "74.7 µM (active)"},
      {"smiles": "COc1cc(OC)c(OC)cc1CN1CCN(C(=O)c2cccc3ccccc23)CC1", "IC50": "inactive"},
      {"smiles": "CCOc1cc(-c2cc(-c3ccccc3)nc(N)c2C#N)ccc1O", "IC50": "inactive"},
      {"smiles": "C[n+]1c2cc(N)ccc2cc2ccc(N)cc21", "IC50": "inactive"},
      {"smiles": "CN1CCc2c1nc1ccccc1c2NC(=O)CN1CCCC1", "IC50": "inactive"},
      {"smiles": "COc1cc(/C=N/NC(=S)NCCN2CCOCC2)ccc1O", "IC50": "21.8 µM (active)"},
      {"smiles": "CN(C)c1ccc(/C=N/N2CCN(Cc3ccccc3Cl)CC2)cc1", "IC50": "71 µM (active)"},
      {"smiles": "O=S(=O)(c1ccc(Cl)c(NC(=S)N/N=C/c2ccc(O)cc2)c1)N1CCOCC1", "IC50": "48.7 µM (active)"},
      {"smiles": "Cc1ccc(C2C=NN(c3ccccc3)C2=O)cc1", "note": "(stereo unspecified)", "IC50": "78.2 µM (active)"},
      {"smiles": "O=C1C=CC(=Nc2ccc3c(c2)Cc2ccccc2-3)O1", "IC50": "inactive"},
      {"smiles": "Cc1cccc(NC(=O)CCC(=O)N/N=C/c2ccc(O)cc2O)c1", "IC50": "72.4 µM (active)"},
      {"smiles": "N#CC(C#N)=C1C=CC=CN1/C(=C\\c1ccco1)C(=O)c1ccc(Br)cc1", "IC50": "inactive"},
      {"smiles": "CCC(C)N1CCN(C(=O)c2cccs2)CC1", "note": "(stereo unspecified)", "IC50": "inactive"},
      {"smiles": "O=C(c1cccnc1)N1CCN(Cc2cccc(Br)c2)CC1", "IC50": "inactive"},
      {"smiles": "O=C(Cn1c(C(=O)NCC2CCCO2)cc2sccc21)c1ccccc1", "note": "(stereo unspecified)", "IC50": "81.6 µM (active)"},
      {"smiles": "CC(NCc1ccc(S(N)(=O)=O)cc1)C(=O)N1c2ccccc2CC1C", "note": "(stereo unspecified)", "IC50": "inactive"},
      {"smiles": "COc1cc(/C=C/C(=O)OCC(=O)Nc2c(C)n(C)n(-c3ccccc3)c2=O)ccc1O", "IC50": "53.6 µM (active)"},
      {"smiles": "COc1cc(/C=N/NC(=O)c2cccc(NC(=O)c3ccccc3C)c2)ccc1O", "IC50": "34.4 µM (active)"},
      {"smiles": "CC1(C)O[C@@H]2[C@H](O1)[C@@H](COS(=O)(=O)O)O[C@H]2n1c(=S)[nH]c2c(=O)[nH]c(N)nc21", "IC50": "55.7 µM (active)"},
      {"smiles": "Cc1nc2ccccc2n2c(O)c(CC(=O)O)cc12", "IC50": "33 µM (active)"},
      {"smiles": "COc1cc(/C=N/NC(=O)CNC(=O)c2ccco2)ccc1O", "IC50": "36.8 µM (active)"},
      {"smiles": "CN(C)c1ccc(C=Cc2cnccn2)cc1", "IC50": "53 µM (active)"},
      {"smiles": "C=CCn1c(N/N=C/c2ccc(O)cc2)nc2ccccc2c1=O", "IC50": "66.7 µM (active)"},
      {"smiles": "O=[N+]([O-])c1cccc(SSc2cccc([N+](=O)[O-])c2)c1", "IC50": "inactive"},
      {"smiles": "COc1ccc(OC)c2c(C)c(C)[nH]c12", "IC50": "28.7 µM (active)"},
      {"smiles": "Cc1[nH]c2ccccc2c1-c1csc(NC(=O)CSCCO)n1", "IC50": "inactive"},
      {"smiles": "CC(=O)N1CCN(c2ccc(Nc3ncnc4c3oc3ccccc34)cc2)CC1", "IC50": "42.5 µM (active)"},
      {"smiles": "Brc1csc(C=Nc2ccc3c(c2)OCCOCCOCCOCCO3)c1", "IC50": "70.1 µM (active)"},
      {"smiles": "COc1cc(CN2CCC(C(=O)N3CCCC(C)C3)CC2)cc(Br)c1O", "note": "(stereo unspecified)", "IC50": "inactive"},
      {"smiles": "Cc1cnc(NC(=O)CN2CCN(c3ccccc3F)CC2)s1", "IC50": "inactive"},
      {"smiles": "O=C1SC(c2ccccc2)=C/C1=C\\N1CCCCC1", "IC50": "51 µM (active)"},
      {"smiles": "Cn1c(N/N=C/c2c[nH]c3ccccc23)nc2ccccc21", "IC50": "40.6 µM (active)"},
      {"smiles": "Cc1cnc(NC(=O)C(C)N2CCN(C)CC2)s1", "note": "(stereo unspecified)", "IC50": "inactive"},
      {"smiles": "COc1cc(/C=C2\\SC(c3ccc(C)cc3)=NC2=O)cc(OC)c1O", "IC50": "inactive"},
      {"smiles": "COc1cc(/C=N/Nc2cccc3cccnc23)cc(OC)c1O", "IC50": "inactive"},
      {"smiles": "CCOC(=O)CCNC(C)C1COc2ccccc2O1", "note": "(stereo unspecified)", "IC50": "inactive"},
      {"smiles": "COC(=O)C1=C(C)N(Cc2ccco2)C(=O)/C1=C\\c1ccc([N+](=O)[O-])cc1", "IC50": "inactive"},
      {"smiles": "O=[N+]([O-])c1cccc(S(=O)(=O)N/N=C/c2ccc(O)cc2)c1", "IC50": "45.2 µM (active)"},
      {"smiles": "CCOC(=O)c1c(-c2ccccc2)csc1NC(=O)C(C)NCCCN1CCOCC1", "note": "(stereo unspecified)", "IC50": "inactive"},
      {"smiles": "CN(CCCCCCN(C)Cc1ccccc1O)Cc1ccccc1O", "IC50": "inactive"},
      {"smiles": "C/C(=N\\NC(=O)CSc1nc2ccccc2o1)c1ccc(O)cc1", "IC50": "68.9 µM (active)"},
      {"smiles": "COc1cc(/C=C/C(=O)OCC(=O)N2CCC(Cc3ccccc3)CC2)ccc1O", "IC50": "49.4 µM (active)"},
      {"smiles": "CN(C)/C=C/c1oc2ccc(O)cc2c1[N+](=O)[O-]", "IC50": "14.2 µM (active)"},
      {"smiles": "CNc1c2cccc(C)c2nc2c(C(=O)NCCN(C)C)cccc12", "IC50": "inactive"},
      {"smiles": "COc1cc(/C=N/NC(=S)Nc2cccc(S(=O)(=O)N(C)C)c2)ccc1O", "IC50": "27.7 µM (active)"},
      {"smiles": "CC1=NN(c2ccccc2)C(=O)/C1=C/C=C/c1ccc(N(C)C)cc1", "IC50": "inactive"},
      {"smiles": "Nc1nc2cc(S(=O)(=O)NC3=NCCCCC3)ccc2s1", "IC50": "inactive"}
    ]}
  ]
}
